# Out of some 63,000 compounds screened, about 1,100 (1.7%) were called active. The full list was thinned out, with actives kept by preference. Results with a measured potency or affinity are listed apart. A number with no mark means an inactive call. No stated cut-off is given here; in the data, active means cytotoxicity above about 50%; inactive means the rest.
# Assay: HPDE-C7 pancreatic duct cell viability loss – fluorescence, HTS (AID 430);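 further: cells exposed to compound for 48 hours before viability readout; 0% = vehicle and 100% = reference cytotoxic drug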
# Settings: HPDE-C7 pancreatic duct cells viability, at 10 µM, active compounds read high
row,SMILES,cytotoxicity
1,CCCCN(CC)S(=O)(=O)c1ccc(C(=O)Nc2nnc(-c3ccccc3Cl)o2)cc1,59.8% (active)
2,Cn1c(SC2=CS(=O)(=O)c3ccccc32)nc2ccccc21,49.6%
3,COC(=O)c1c(NC(=O)c2ccc(Br)s2)sc2c1CCC2,53.5% (active)
4,Cc1ccc(-n2nnc3c(=O)n(Cc4ccccc4C)cnc32)cc1,0.5%
5,COc1ccc(/C=N/n2cc(-c3ccc(OC)cc3)nc2N)cc1,-8.1%
6,CC(=O)Nc1ccc(S(=O)(=O)c2ccc(N)cc2)cc1,-11%
7,C/C=C/COC(=O)c1[nH]c2c(c1C)C(=O)CC(c1ccc(N(C)C)cc1)C2 (centres undefined),11.6%
8,Cc1cc(-c2csc(N)n2)c(C)n1CCc1ccccc1,78.3% (active)
9,CCOC(=O)c1sc(NC(=O)c2ccc(S(=O)(=O)N3CCOCC3)cc2)cc1C,-2.3%
10,CCCNC(=O)c1[nH]c(C)c(C(C)=O)c1C,2%
11,COc1ccc(OC)c(C2=Nn3c(nnc3-c3cc(OC)c(OC)c(OC)c3)SC2)c1,4.4%
12,CCCc1cc(C(=O)Nc2sc3c(c2C#N)CCC3)no1,5.7%
13,COc1ccc(C2c3c(oc4c(C)cc(C)cc4c3=O)C(=O)N2Cc2cccnc2)cc1OC (centres undefined),43.3%
14,O=C(Nc1ccc(N2CCOCC2)c(Cl)c1)c1ccco1,-5.7%
15,CCOc1ccc(S(=O)(=O)Nc2cc(OC)ccc2OC)cc1,73.1% (active)
16,CCc1nnc(NC(=O)CSc2nnc(-c3ccccc3O)n2-c2ccc(C)cc2C)s1,73.5% (active)
17,CCOC(=O)c1c(C)[nH]c(C(=O)OCC(=O)N2CCc3ccccc32)c1C,-15.4%
18,Cc1cc(NCCCN2CCOCC2)n2ncc(-c3ccc(Cl)cc3)c2n1,11.9%
19,CC(=O)N1C(=O)C2(Nc3ccccc3N2)c2ccccc21,-0.7%
20,CC(=O)c1ccc(Oc2cc(C)nc(-n3nc(C)cc3C)n2)cc1,60.3% (active)
21,COc1ccc(-c2nnc(SCC(=O)Nc3cc(C)on3)n2C)cc1OC,-16.6%
22,COc1ccc(C(CNC(=O)Cn2[nH]c(=O)c3ccccc3c2=O)N2CCCC2)cc1 (centres undefined),1.8%
23,O=C(Cc1cccs1)Nc1nc2ccccc2s1,0.1%
24,COc1ccc(Nc2nc(N3CCCC3)c3ccccc3n2)cc1,27.2%

row,SMILES,cytotoxicity
1,Cc1cccc(N(Cc2nnc3n2CCCCC3)C(=O)Nc2ccccc2)c1,-21.7%
2,C=CCNC(=O)CCCCC(=O)NCC=C,-16.1%
3,CC(C(=O)Nc1sccc1C(N)=O)N1C(=O)C2CC=CCC2C1=O (centres undefined),-1.9%
4,CC(c1ccccc1)N1CNc2c(c(=O)n(C)c(=O)n2C)C1 (centres undefined),-8.9%
5,CCCCc1ccc(CC(=O)O)cc1,-6.3%
6,CCOC(=O)c1ccccc1NC(=O)CN1CCC(n2nnc3cc(F)ccc32)CC1,13.5%
7,O=C(CSc1nnc(-c2cc3ccccc3cc2O)n1Cc1ccco1)c1ccc(F)cc1,-5.2%
8,Cc1cccc2cc(C#N)c(SCC(=O)N3CC(=O)Nc4ccccc43)nc12,53.4% (active)
9,c1ccc(CCc2nc(-c3cccnc3)no2)cc1,-9.2%
10,CCOC(=O)c1sc2c(c1C)c(=O)c(C(=O)OCC)cn2CC,1.7%
11,CN(CCOC(=O)c1ccc2c(c1)OCCO2)Cc1ccccc1,-14%
12,CCc1nc(NC2CCCCC2)c(C#N)c2c1COC(C)(C)C2,63.4% (active)
13,COc1ccc2[nH]c(=O)c(CN(C3CCCCC3)C(c3nnnn3Cc3ccco3)C(C)C)cc2c1 (centres undefined),21.5%
14,CN(C)c1ccc(S(=O)(=O)c2ccc(Cl)cc2)cc1,1%
15,Cc1cc(C)c2ccc(N)nc2c1O,111% (active)
16,O=c1oc2cc(O)ccc2c2c1CCCC2,30.9%
17,O=C(O)C1CCCCC1C(=O)Nc1ccc2c(c1)CCC2 (centres undefined),-13.4%
18,O=C(O)c1ccc(N2CCCCC2)cc1,-6.8%
19,COc1ccc(Cc2nc(-c3ccc(NC(=O)c4cccnc4)cc3)no2)cc1,27.4%
20,COc1ccc(C(=O)Oc2ccc3c(c2)OCO3)cc1OC,-13.3%
21,C=C(C)COc1ccc(-c2n[nH]c(C)c2Oc2ccccc2OC)c(O)c1,61.3% (active)
22,CCCCS(=O)(=O)/C=C\C1C2C=CC(C2)C1S(=O)(=O)CCCC (centres undefined),-10.1%
23,O=C(CSc1nnc(-c2ccccc2Br)o1)N1CCN(C(=O)c2ccco2)CC1,-13.5%
24,COCCn1nnnc1C(c1ccc(OC)cc1)N1CCC(C)CC1 (centres undefined),-5.9%

row,SMILES,cytotoxicity
1,Cc1[nH]n2c(=O)cc(C(C)C)nc2c1-c1ccccc1,12.7%
2,Cc1ccc(Cl)cc1N1CCN(Cc2nc3c(c(=O)[nH]c(=O)n3C)n2Cc2ccccc2F)CC1,112% (active)
3,Nc1nc2n(n1)C(c1cccc(Cl)c1)CC(c1ccc(F)cc1)N2 (centres undefined),10.8%
4,O=C(Nc1c(F)cc(F)cc1Br)c1ccco1,0.6%
5,C=CCOc1nc2c(c(=O)n(Cc3ccc(Cl)cc3)c(=O)n2C)n1C,6.6%
6,CCOC(=O)c1cccc(C(=O)OCC)n1,-1%
7,Cc1ccc(N2CCN(C(=O)c3ccccc3)CC2)c(C)c1,-29.9%
8,Cc1noc(C)c1CSc1ncnc2ccccc12,4.7%
9,CCOc1ccccc1C1CC(=O)Nc2cc(OC)c(OC)c(OC)c21 (centres undefined),-16.2%
10,Cc1nnc(Nc2ccc(C(=O)NCCO)cc2)c2ccccc12,8.6%
11,O=S(=O)(c1cc(C(F)(F)F)ccc1Cl)N1CCCCCC1,-4%
12,O=C(Nc1ccc(Cl)cn1)c1cccnc1,13%
13,COCCCn1c2nc3ccccc3nc2c2c(=O)n(Cc3ccccc3Cl)cnc21,-8.1%
14,COc1c(Cl)cc(Cl)cc1/C=N/n1cnnc1,-1.3%
15,Cc1cc(NC(=O)COC(=O)CSCc2ccc(Cl)c(Cl)c2)no1,-5.6%
16,Cc1cc(C)n(-c2cccc3cccnc23)n1,-7%
17,COc1cc(NC(=O)Nc2ccccc2OC)c(OC)cc1NC(=O)CN1CCCCC1,1.9%
18,COc1ccc(NC(=O)CSc2nnc(-c3ccccc3C)n2N)cc1OC,-3.3%
19,Cc1cccc(-c2noc(CN(C(=O)CCc3ccccc3)C(C)C)n2)c1,-16.1%
20,CCOC(=O)C1=C(C)NC(=O)NC1/C(C)=C/c1ccccc1 (centres undefined),-16%
21,Cn1cc(C(=O)NC2CCCCC2)c(=O)c2cc(S(=O)(=O)N3CCCC3)ccc21,6.5%
22,COC(=O)Nc1sccc1C(=O)Nc1sccc1C(=O)OC,3.5%
23,CCCCC(=O)c1c(O)c2ccccc2oc1=O,9.3%
24,O=C1C(c2ccncc2)=C(O)c2ccccc21,-1.4%

row,SMILES,cytotoxicity
1,CCCC(=O)Nc1nc2ccc3nc(C)sc3c2s1,9.8%
2,O=C(c1cccc(Cl)c1)N1CCN(c2ccccn2)CC1,-14.9%
3,CCCCn1nc(NC(=O)c2cccs2)c2cc3cc(OC)ccc3nc21,28.9%
4,c1ccc2c(SCc3cn4cccnc4n3)ncnc2c1,13.3%
5,CCC(C)NC(=O)c1c(N)n(/N=C/c2cccnc2)c2nc3ccccc3nc12 (centres undefined),41.4%
6,COc1ccc(-c2nsc3c(N4CCN(S(=O)(=O)c5ccccc5)CC4)ncnc23)cc1,55.2% (active)
7,COc1ccc(Cl)cc1S(=O)(=O)N1CCN(C)CC1,-4.6%
8,COCCNC(=O)c1cc2c(=O)n3cccc(C)c3nc2n1C,52.8% (active)
9,Cc1cccc2cc(CN(Cc3ccco3)C(=O)c3cccs3)c(=O)[nH]c12,-11.9%
10,CCOc1ccc(CCNC(=O)Cn2c(-c3nonc3N)nc3ccccc32)cc1OCC,-22.9%
11,CC1=C(C(=O)OC2CCCCCC2)C(c2ccc(C)o2)C2=C(CCCC2=O)N1 (centres undefined),-13.9%
12,CCOC(=O)c1[nH]c(C)c(C(=O)Nc2ccc(C)cc2C)c1C,51.9% (active)
13,O=C(NC1CCCCC1)N1CCC(n2c(=O)[nH]c3ccccc32)CC1,-3.9%
14,Cc1c(C(=O)O)c2cc(O)ccc2n1-c1ccccc1,4.3%
15,CS(=O)(=O)Nc1cccc2cccnc12,6.6%
16,O=C(CSc1nnc(SCc2ccc(Cl)cc2)s1)N1CCN(C(=O)c2ccco2)CC1,-25.8%
17,CCCn1c(CN2CCN(C(=O)OCC)CC2)nc2c1c(=O)n(C)c(=O)n2C,-8.2%
18,CCSc1nc2c(c(=O)[nH]c(=O)n2C)n1CC(O)COc1ccccc1C (centres undefined),-1.3%
19,COc1ccc(S(=O)(=O)n2nc(OC(=O)c3ccc(C)cc3)cc2N)cc1,-9.2%
20,COc1ccc(NC(=O)Cn2cnc3c(cnn3-c3ccc(C)c(C)c3)c2=O)c(OC)c1,-1.2%
21,CCOC(=O)c1sc(NC(=O)CCSC)nc1C,26.2%
22,Cc1c(/C=N/n2cnnc2)c2ccccc2n1CCOc1ccc(Cl)cc1,15.9%
